Screening results: PubChem BioAssay, several laboratories
HSF1 inhib – HSF1 inhibitors in luciferase reporter cells, primary screen, cell-based, NIH3T3, luminescence | AID 2098, 2009 | 0.77% of 300,000 active | activity change, negative = inhibition, % at 7.5 µM (by protocol) | NIH3T3-HGL HSE-luciferase, MG132-induced, luminescence 8 h; active compounds read low;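 active means more than half of replicate wells show activity change below -50%, luminescence cut by over half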;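 further: luciferase reports HSF-1 transcriptional activity via heat shock element; 0% = median of DMSO wells and -100% = zero luminescence signal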
NR0B1 inh – DAX1 (NR0B1) inhibitors, primary screen, cell-based, HEK293, Gal4-DAX1, luciferase luminescence; HEK293 Gal4-DAX1 luciferase reporter; inhibition, % at 6.75 µM; 0.99% of 340,000 active;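 active means inhibition above the mean over all tested compounds plus 3 SD, cut at about 4.2% in these data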;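 further: 0% = DAX1-transfected cells with DMSO and 100% = empty-vector control cells with DMSO; inhibition shows as a rise in luminescence from relieved DAX1 repression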
AHR act – AHR activators, primary screen, cell-based, luminescence, luciferase reporter, human | AHR-responsive luciferase reporter cells | 2.5% of 320,000 active | activation, % at 5 µM | Aryl hydrocarbon receptor (Homo sapiens), P35869; in the data active means activation above about 47%;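 further: 0% = vehicle wells and 100% = reference agonist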
Target sequence (P35869 whole entry, looked up): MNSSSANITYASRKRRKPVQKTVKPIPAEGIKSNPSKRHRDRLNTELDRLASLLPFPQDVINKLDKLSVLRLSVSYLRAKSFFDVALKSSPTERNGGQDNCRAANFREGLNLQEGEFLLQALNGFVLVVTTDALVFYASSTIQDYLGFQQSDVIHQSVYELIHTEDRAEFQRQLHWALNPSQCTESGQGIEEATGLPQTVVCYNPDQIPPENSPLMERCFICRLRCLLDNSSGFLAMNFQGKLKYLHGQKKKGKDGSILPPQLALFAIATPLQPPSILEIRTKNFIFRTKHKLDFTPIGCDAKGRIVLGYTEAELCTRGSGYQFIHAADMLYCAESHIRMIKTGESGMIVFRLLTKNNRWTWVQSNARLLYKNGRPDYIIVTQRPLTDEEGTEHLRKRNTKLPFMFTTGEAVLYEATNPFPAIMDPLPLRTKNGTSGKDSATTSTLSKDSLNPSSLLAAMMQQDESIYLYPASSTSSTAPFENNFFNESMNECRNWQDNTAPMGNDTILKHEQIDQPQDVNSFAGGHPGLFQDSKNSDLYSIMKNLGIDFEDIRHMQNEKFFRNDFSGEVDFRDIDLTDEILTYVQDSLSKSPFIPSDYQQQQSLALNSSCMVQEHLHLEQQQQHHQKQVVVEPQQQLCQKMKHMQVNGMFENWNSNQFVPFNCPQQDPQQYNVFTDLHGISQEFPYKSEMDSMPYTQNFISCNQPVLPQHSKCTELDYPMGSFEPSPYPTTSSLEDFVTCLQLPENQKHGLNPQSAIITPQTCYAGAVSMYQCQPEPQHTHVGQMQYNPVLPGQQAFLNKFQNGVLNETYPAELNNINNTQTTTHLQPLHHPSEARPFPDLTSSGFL
HSF-1 act – HSF-1 activators, primary screen, NIH3T3-HGL cells, MG132 stress, luminescence, single point. 1.7% of 300,000 active. activation, % at 9 µM. NIH3T3-HGL HSF-1 luciferase reporter, 8 h; 100% = twice DMSO control signal;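 active means mean replicate activation of at least 50% with a set share of replicates each reaching 50%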;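 further: 0% = median of the neutral control wells and 100% = twice that signal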
HSP90 inh – HSP90 inhibitors, primary screen, cell lysate, luminescence; inhibition, % at 5.6 µM; Heat shock protein HSP 90 (rabbit reticulocyte lysate; luciferase refolding); AID 1789, 2009; 0.91% of 290,000 active; Rabbit reticulocyte lysate, luciferase refolding luminescence, 3 h;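 active means inhibition above the screen-wide mean plus 3 SD, computed separately per campaign, cut at about 16% in these data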;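 further: 0% = DMSO wells and 100% = 60 µM geldanamycin wells; inhibitors lower the luminescence because luciferase stays unfolded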
GAA850 FXN act – FXN promoter activators, primary screen, cell-based, luciferase luminescence, HEK293 lucGAA850. activation, % at 6 µM. HEK293 lucGAA850 FXN promoter luciferase reporter, 24 h; percent of 10 µM SAHA response. 0.56% of 360,000 active;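 active means activation above the average of all compounds screened plus 3 SD, cutoff fixed separately per campaign, cut at about 7.5% in these data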;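 further: 0% = DMSO wells and 100% = 10 µM SAHA wells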
* marks the source's active call; other numbers are inactive results; x = no result shown. Shown are actives, neighbours in structure and some others; about 5.9% of the full set was active somewhere.

SMILES	HSF1 inhib	NR0B1 inh	AHR act	HSF-1 act	HSP90 inh	GAA850 FXN act
CCOC(=O)c1c(NC(=O)C2C3CCC(O3)C2C(=O)O)sc(C)c1-c1ccc(C)cc1 (stereo unspecified)	1	1	1	-6	-4	-1
Fc1ccc(C2NC(=S)NC3=C2N2CCC3CC2)cc1 (stereo unspecified)	13	1	2	53*	-2	-1
COc1ccccc1/C=C1\SC(=S)N(CCC(=O)NNC(=O)c2ccccc2O)C1=O	-6	-1	56*	-3	6	1
Cc1nc2nc(CSc3ccc(Cl)cc3)cc(=O)n2[nH]1	3	2	1	-4	1	0
O=C(COc1ccccc1)NC(=S)Nc1cccc2c(O)cccc12	x	1	x	x	x	-1
O=C(CCO)c1ccc(O)cc1	-3	4.3*	0	0	-5	1
CCCCc1ccc(NC(=O)C2CCCC2)cc1	27	2	-4	32	x	3
CSc1ccccc1NC(=O)c1cnc2scc(C)n2c1=O	5	1	65*	-14	-5	3
COc1ccccc1N1CCN(C(=O)C(CC(C)C)NC(=O)C2CCCCC2)CC1 (stereo unspecified)	18	-1	1	55*	-1	-2
Cn1c(SCC(=O)Nc2ccc(F)cc2F)nnc1-c1cccnc1	-2	3	48*	-5	-5	1
O=C1NC(=O)C(c2ccccc2)(c2ccccc2)N1S(=O)(=O)c1ccccc1	x	0	x	x	x	1
CCOC(=O)c1sc(NC(=O)CSc2n[nH]c(-c3ccc(Cl)cc3Cl)n2)c(C#N)c1C	-2	0	1	0	2	-1
COCCN(C(=O)COC(=O)Cc1ccc(Cl)cc1)c1c(N)n(Cc2ccccc2)c(=O)[nH]c1=O	x	1	x	x	x	-1
Nc1ccc2c(c1)C(=O)c1ccccc1C2=O	-7	2	29	1	x	1
CCOc1ccccc1Nc1cc(C)nc2ccc(C)cc12	-6	-1	48*	-12	x	-2
COc1ccc(C(CNC(=O)c2oc3c(Cl)cccc3c2C)N2CCCC2)cc1 (stereo unspecified)	-1	1	50*	14	x	1
CCOc1ccccc1C1N=C(c2ccc(OC)cc2)CC(c2ccccc2O)N1 (stereo unspecified)	94	1	17	130*	-1	1
NC(=O)c1ccc[n+](CC(=O)OCCC23CC4CC(CC(C4)C2)C3)c1	-70*	1	2	-76	1	0
Cc1nc([N+](=O)[O-])c(Sc2nc3ccccc3[nH]2)n1Cc1ccccc1	46	-1	1	56*	6	-8
O=C(NC1CCCC1)C(c1ccncc1)N(Cc1ccccc1)C(=O)c1ccc(-c2ccccc2)[nH]1 (stereo unspecified)	44	0	7	73*	-6	-2
CC(=O)NNc1nc2ccccc2s1	-4	3	20	-3	3	-1
CCOC(=O)N1CCN(C(=O)c2ccc3c(c2)sc2nc(-c4ccc(OC)cc4)cn23)CC1	x	3	-3	x	5	-3
CN1CCN(C(=O)c2ccc(COc3ccc(C(C)(C)C)cc3)o2)CC1	19	0	8	43	5	2
N=c1sccn1CC(=O)Nc1cc(Cl)ccc1Oc1ccccc1	49	-1	0	79*	1	0
CCNC(=S)Nc1cccc([N+](=O)[O-])c1	-1	x	3	-18	3	x
SMILES	HSF1 inhib	NR0B1 inh	AHR act	HSF-1 act	HSP90 inh	GAA850 FXN act
COc1cc(CNC(=O)Nc2nnc([C@@H]3C[C@H](O)[C@@H](CO)O3)s2)cc(OC)c1OC	x	x	x	x	x	-1
CCCCOc1ccc(C(=O)Nc2cccc(C)n2)cc1	31	-1	5	57*	11	3
Cc1c(F)cccc1NS(=O)(=O)c1ccc2c(c1)c(C)cc(=O)n2C	3	-1	1	9	0	0
COc1ccc(NC(=O)Cn2c(=O)oc3cc(S(=O)(=O)N4CCCC4)ccc32)c(OC)c1	-8	0	3	-20	-1	2
COc1cc(/C=C/c2ccc3cccc(O)c3n2)cc(OC)c1OC	7	-3	-3	13	-1	-5
C=CCN1C(=O)C(Cc2ccc(OC)cc2)S/C1=N/N=C/c1ccco1 (stereo unspecified)	-57*	0	3	-66	3	1
Cc1n[nH]c(=S)n1/N=C/c1ccc(OCc2ccc(Cl)cc2Cl)cc1	18	4	5	34	-4	4
CCOC(=O)C1=C(COC(=O)COc2ccc(OCC)cc2)NC(=O)NC1C (stereo unspecified)	-4	-1	-2	-10	x	1
Cc1cc(=O)[nH]c(-n2ncc(C#N)c2N)n1	27	3	1	69*	1	3
O=C(Cn1c(=O)n(Cc2ccccc2)c(=O)c2cc(Cl)ccc21)NCC1CCCO1 (stereo unspecified)	3	2	2	0	-4	-1
Cc1nc2ccccc2c(=O)n1/N=C/c1ccco1	-2	0	1	-4	1	2
CCOC(=O)CCCCCC(=O)Nc1ccc2c(c1)CC(=O)N([C@@H](C)CO)C[C@@H](C)[C@@H](CN(C)C(=O)Nc1ccc(C(F)(F)F)cc1)O2	x	0	0	x	x	0
O=C(/C=C/Nc1ccc(F)cc1F)c1ccco1	9	-1	41	28	5	2
Nc1ccccc1-c1nc2ccccc2s1	-71*	2	57*	-79	-6	7
COc1cccc(CNc2ccc3c(c2)nc(C)n3C)c1OC	-3	2	67*	10	2	3
O=C(Nc1ccccc1C(=O)NCCc1ccccc1)c1cnccn1	7	0	61*	9	-5	3
Cc1ccc(N=Nc2c(C)[nH][nH]c2=O)c(C)c1	22	0	48*	12	2	0
ClC1(Cl)CC1CSc1nnc(-c2ccncc2)o1 (stereo unspecified)	-8	2	0	-3	1	-1
CCC(=O)N(C)CCc1cc2c(c(OC)c1/C=N/NC(=O)c1ccncc1)OCO2	-1	4.2*	0	-6	0	0
CCSc1nc(O)cc(=O)n1CC	-10	-1	0	-21	9	2
Cc1ccc(OCC(=O)OCc2nc3scc(-c4ccccc4)c3c(=O)[nH]2)cc1C	4	1	-1	15	x	1
CCOc1ccccc1N1CCN(Cc2cnc(-c3ccccc3)[nH]2)CC1	-7	3	0	12	-1	-1
